Experimental findings from PubChem BioAssay (NCATS) are described below.

Structures are written as SMILES. Values joined by “and” are separate entries in the source; they are usually repeats but may differ in a detail not shown here. Identical values can stand only once. Results filed as inconclusive are left out. Values without a mark were called inactive. Active and inactive are the calls of the source. Calls come from the whole dose curve; as a rule, active = well fitted cell-killing curve with a large enough effect; inconclusive = small, poorly fitted or top-dose-only effect, or effect the other way; inactive = no such curve, though single readings can be large or run the other way.

Experiment [1] is described as follows: Viability qHTS for spleen associated tyrosine kinase inhibitor (SYKi) naive MV4-11 cells (AID 1963823). Note: nearly all actives have a fitted effect of over 40% in size. A digest of the protocol: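 Viability of MV4-11 AML cells lacking prior SYK inhibitor exposure is scored by CellTiter-Glo luminescence following 72 hr compound incubation at 37 C, 5% CO2, seeded at 500 cells per well.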
For orientation: Quantitative high-throughput screening tests each substance at several concentrations.

Experiment [2] is described as follows: Viability qHTS for spleen associated tyrosine kinase inhibitor (SYKi) drug resistant MV4-11 cells (AID 1963824). Note: nearly all actives have a fitted effect of over 35% in size. An outline of the steps:
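SYK-inhibitor-resistant MV4-11 AML cells were seeded at 500 per well onto compound and cultured 72 hours (37 °C, 5% CO2). CellTiter-Glo was then added, and after 10 min at room temperature, luminescence gave viability.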
Potency is the fitted concentration of half-maximal effect.

`Cc1cc2c(c(=O)o1)C=C1CC[C@H]([C@H](C)Cn3cnc(=N)c4[nH]cnc43)C[C@@H]1O2`: the Potency entry in experiment [1] and in experiment [2] was “inactive” in each case.
Regarding `COC(=O)c1ccnc(-c2cc(C(=O)Nc3ccc(C4(N)CC4)cc3)ccn2)c1`, the Potency result in experiment [1] and in experiment [2] was “inactive” throughout.
Take `CNC(=O)c1ccc2c(c1)CCO[C@H]2CCN1CCN(c2ccc(C(N)=O)cc2)CC1`: the Potency result in experiment [1] and in experiment [2] was “inactive” each time.
As to `CC(C)C[C@@H](N)C(=O)N[C@H]1C(=O)N[C@@H](CC(N)=O)C(=O)N[C@H]2C(=O)N[C@H]3C(=O)N[C@H](C(=O)N[C@H](C(=O)O)c4cc(O)cc(O)c4-c4cc3ccc4O)[C@H](O)c3ccc(c(Cl)c3)Oc3cc2cc(c3O[C@@H]2O[C@H](CO)[C@@H](O)[C@H](O)[C@H]2O[C@H]2C[C@](C)(N)[C@H](O)[C@H](C)O2)Oc2ccc(cc2Cl)[C@H]1O`, the Potency result in experiment [1] and in experiment [2] was “inactive” in each case.
With `C[C@@H]1CC[C@]2(C(=O)O[C@@H]3O[C@H](CO[C@@H]4O[C@H](CO)[C@@H](O[C@@H]5O[C@@H](C)[C@H](O)[C@@H](O)[C@H]5O)[C@H](O)[C@H]4O)[C@@H](O)[C@H](O)[C@H]3O)CC[C@]3(C)C(=CCC4[C@@]5(C)C[C@@H](O)[C@H](O)[C@@](C)(CO)C5CC[C@]43C)C2[C@H]1C` (some centres not stated), the viability (% of control) in experiment [1] is 87.5% [at 9.25 µM]. In addition, in experiment [2], the viability, % of control is 113% [at 9.25 µM].
In the case of `COc1c(C)c2c(c(O)c1C/C=C(\C)CCC(=O)O)C(=O)OC2`, the Potency in experiment [1] was 750 nM (active) and 1.32 µM (active); in experiment [2] it was 473 nM (active) and 934 nM (active).
On to `CN[C@H](C(=O)N[C@H](C(=O)N(C)[C@H](/C=C(\C)C(=O)O)C(C)C)C(C)(C)C)C(C)(C)c1ccccc1`, for which the Potency entry in experiment [1] and in experiment [2] was “inactive” throughout.
In the case of `Cc1cc(Nc2cc(C)c(C#N)c(NC(C)CCCC(C)(C)O)n2)n[nH]1` (configuration not stated), the results for the Potency in experiment [1] and in experiment [2] were 0.259 µM (active) and 0.411 µM (active), respectively.
For `C/C(=C\CCC(C)CCO)C(=O)OC1(C)CCC2C(C(=O)O)=COC(OC3OC(CO)C(O)C(O)C3O)C21` (configuration not stated), the Potency result in experiment [1] and in experiment [2] was “inactive” in each case.
On to `CC(C)OC(=O)OCOP(=O)(COC(C)Cn1cnc2c(N)ncnc21)OCOC(=O)OC(C)C` (configuration not stated), for which the Potency in experiment [1] is 2.31 µM (active); in experiment [2], 2.06 µM (active).
For `CCC(C)(O)C(O)C(=O)OCc1ccc(O[C@@H]2O[C@H](CO)[C@@H](O)[C@H](O)[C@H]2O)cc1` (some centres not stated), the Potency result in experiment [1] and in experiment [2] was “inactive” each time.
For the compound `CN1CCN(C(=O)CN[C@@H]2C[C@H]2c2ccc(OCc3ccccc3)cc2)CC1`, the Potency in experiment [1] and in experiment [2] was 25.9 µM (active) each time.
In the case of `CCC1CC2C(C)=CC3CCCCC3C2(C)C2(OC(=O)C(C)(O)OC2=O)O1` (configuration not stated), the Potency was 12.8 µM (active) in experiment [1] and 10.1 µM (active) in experiment [2].
As for `C/C=C(/COC(=O)/C(C)=C/C)C(=O)OC(CC)c1ccc(OC)c(OC)c1` (configuration not stated), the Potency entry in experiment [1] and in experiment [2] was “inactive” in each case.
Regarding `COC1CC(O[C@H]2CC[C@@]3(C)C(=CC[C@]4(O)C3[C@H](OC(C)=O)[C@@H](OC(=O)c3ccccc3)[C@]3(C)[C@@H](C(C)=O)CC[C@@]34O)C2)OC(C)C1OC1CC(OC)C(OC2CC(OC)C(OC3OC(C)C(OC4OC(CO)C(O)C(O)C4O)C(OC)C3O)C(C)O2)C(C)O1` (some centres not stated), the viability (% of control) in experiment [1] is 74.5% [at 9.25 µM]. The viability, % of control in experiment [2] is 66.2% [at 9.25 µM].
Take `CCOc1c2c(c(OCC)c3ccccc13)C(=O)N(c1ccc(CC(=O)NS(=O)(=O)c3ccccc3)cc1)C2`: the Potency result in experiment [1] and in experiment [2] was “inactive” each time.
On to `C/C=C/C(O)C1OC(=O)CC1Nc1ccc(C(=O)O)cc1` (configuration not stated), for which the Potency result in experiment [1] and in experiment [2] was “inactive” throughout.
Consider `C/C=C1/CC2C(=O)Nc3cc(O)c(OC)cc3C(=O)N2C1` (configuration not stated), for which the Potency is 16.1 µM (active) in experiment [1] and 14.3 µM (active) in experiment [2].
On to `CO[C@H]1C=C2C(CC[C@H](O[C@@H]3O[C@H](CO)[C@@H](O)[C@@H](O)[C@H]3O)C2(C)C)[C@]2(C)CC[C@]3(C)C([C@H](C)C(O)C(C=C(C)C)O[C@@H]4O[C@H](CO)[C@@H](O)[C@@H](O)[C@H]4O)CC[C@@]3(C)C12` (some centres not stated), for which, in experiment [1], the viability (% of control) was 86.9% [at 9.25 µM]. Moreover, the viability, % of control in experiment [2] was 90.7% [at 9.25 µM].
For `C=CC(C)(C)c1[nH]c2ccccc2c1C[C@@H]1NC(=O)[C@H](Cc2c[nH]c3ccccc23)NC1=O`, the Potency result in experiment [1] is “inactive”. The Potency in experiment [2] was 0.252 µM (active).
Taken in the same sequence, the figures for `O=[N+]([O-])c1cccc2[nH]c(CNc3nc(N4CCOCC4)nc4c3ncn4-c3ccsc3)nc12` were 0.0146 µM (active) and 0.0206 µM (active).
Take `Nc1nc(NC2CC2)cc(-c2cccc(Cl)c2Cl)n1`: the Potency is 10.3 µM (active) in experiment [1] and 7.31 µM (active) in experiment [2].
As for `C=C1C(=O)OC2C1CCC1(C)C(O)CC=C(C)C21` (configuration not stated), the values for the Potency in experiment [1] and in experiment [2] were 10.3 µM (active) and 4.61 µM (active), respectively.
For the compound `CC(=O)N[C@H]1[C@H](O[C@H]2CC[C@@]3(C)C(CC[C@]4(C)C3CC=C3C5CC(C)(C)CC[C@]5(C(=O)O)[C@H](O[C@@H]5O[C@H](CO)[C@@H](O)[C@H](O)[C@H]5O)C[C@]34C)C2(C)C)O[C@H](CO[C@@H]2OC[C@H](O)[C@H](O)[C@H]2O[C@@H]2OC[C@@H](O)[C@H](O)[C@H]2O)[C@@H](O)[C@@H]1O` (some centres not stated), the viability (% of control) in experiment [1] was 57% [at 9.25 µM]. Moreover, the viability, % of control in experiment [2] was 81.4% [at 9.25 µM].
In the case of `C/C=C1\[C@H](O[C@@H]2O[C@H](CO)[C@@H](O)[C@H](O)[C@H]2O)OC=C(C(=O)OCCc2ccc(O)cc2)[C@H]1CC(=O)OCCc1ccc(O)cc1`, the Potency entry in experiment [1] and in experiment [2] was “inactive” throughout.
As to `C=CC(C)(C)C12C=C(OC)C(=O)N3C(C(C)C)C(=O)NC31N(OC)c1ccccc12` (configuration not stated), the Potency result in experiment [1] was “inactive”. Moreover, the Potency in experiment [2] is 7.09 µM (active).
